From PubChem BioAssay (Tox21)
Values joined by “and” are separate entries in the source; they are usually repeats but may differ in a detail not shown here. Equal entries are not always repeated. Inconclusive results are not listed. Active and inactive are the calls of the source. Unless noted, calls follow the shape of the dose curve; as a rule, active = well fitted curve in the direction sought with a large enough effect in the repeat runs; inconclusive = weak or mixed curves; inactive = no such curve, though single readings can be large; an effect the other way counts as inactive or inconclusive.

What was measured:
[1] = qHTS assay for small molecules that induce genotoxicity in human embryonic kidney cells expressing luciferase-tagged ATAD5 (AID 651632); also: nearly all actives have a fitted effect of over 15% in size
How it was run: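 HEK293T cells carrying a luciferase reporter tagged to ATAD5 were exposed to compound or DMSO vehicle for 16 hr at 37C, 5% CO2. Amplite was added, and after 30 min at room temperature luciferase activity was read as a marker of ATAD5 induction.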

[2] = qHTS assay for small molecules that induce genotoxicity in human embryonic kidney cells expressing luciferase-tagged ATAD5 - cell viability (AID 651634; calls by dose curve; also: nearly all actives have a fitted effect of over 25% in size; also: potency is read from the fitted curve at half-maximal effect)
How it was run: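 HEK293T cells expressing luciferase-tagged ATAD5 were exposed to compound or DMSO for 15.5 hr at 37C, 5% CO2. Viability was then read as live-cell protease activity by CellTiter-Fluor fluorescence after 30 min at 37C.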

[3] = qHTS assay for small molecule disruptors of the mitochondrial membrane potential - cell viability (AID 720634; calls by dose curve; also: nearly all actives have a fitted effect of over 20% in size; also: potency is read from the fitted curve at half-maximal effect)
How it was run: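 HepG2 cells seeded overnight at 37 C, then exposed to compound or DMSO for 1 hr at 37 C, 5% CO2. m-MPI dye added, then CellTiter-Glo for 30 min at room temperature; viability read as ATP luminescence.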

[4] = qHTS assay for small molecule disruptors of the mitochondrial membrane potential (AID 720635); also: potency is read from the fitted curve at half-maximal effect
How it was run: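 HepG2 cells exposed to compound 1 hr at 37C, then Mito-MPS dye 30 min. Ratio read of aggregate (540/590 nm) versus monomer (490/535 nm) fluorescence.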

[5] = qHTS assay to test for compound auto fluorescence at 590 nm (red) in HepG2 cells (AID 720674)
How it was run: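 Fluorescence at 590 nm emission following 540 nm excitation was recorded from HepG2 wells one hour after compound transfer, with DMSO-only wells as vehicle and Rose Bengal sodium equivalency as the scale.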

[6] = qHTS assay to test for compound auto fluorescence at 535 nm (green) in HepG2 cells (AID 720675); also: potency is read from the fitted curve at half-maximal effect
[7] = qHTS assay to test for compound auto fluorescence at 460 nm (blue) in HEK293 cells (AID 720678)
How it was run: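 HEK293 cells (2,000/well, medium with 10% dialyzed FBS) attached 4-5 hr, then exposed to compound overnight at 37C, 5% CO2. Blue fluorescence read at 405/460 nm, with triamterene as reference fluorophore.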

[8] = qHTS assay to test for compound auto fluorescence at 590 nm (red) in HEK293 cells (AID 720679)
How it was run: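 HEK293 cells (2,000/well, 10% dialyzed FBS) attached 4-5 hr, then dosed with compound or DMSO and incubated overnight at 37C, 5% CO2. Red fluorescence read at 540/590 nm, Rose Bengal sodium as reference fluorophore.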

[9] = qHTS assay to test for compound auto fluorescence at 535 nm (green) in HEK293 cells (AID 720680)
[10] = qHTS assay to test for compound auto fluorescence at 460 nm (blue) in HEK293 cell free culture (AID 720681)
How it was run: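 Compounds were added to cell-free DMEM with 10% FBS and fluorescence read directly. The blue channel used 405 nm excitation and 460 nm emission, with triamterene as the reference fluorophore.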

[11] = qHTS assay to test for compound auto fluorescence at 535 nm (green) in HEK293 cell free culture (AID 720682)
How it was run: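 Each library compound, or DMSO control, is added by pintool to medium alone, comprising DMEM and 10% FBS. Emission at 535 nm following 485 nm excitation is quantified against fluorescein.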

[12] = qHTS assay to test for compound auto fluorescence at 590 nm (red) in HEK293 cell free culture (AID 720683)
How it was run: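 Cell-free wells of DMEM with 10% FBS received compound, and intrinsic fluorescence was read at excitation/emission 540/590 nm. Values expressed as equivalence to Rose Bengal sodium.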

[13] = qHTS assay to test for compound auto fluorescence at 590 nm (red) in HepG2 cell free culture (AID 720684)
How it was run: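 Compounds are added to culture medium (MEM, 10% FBS) lacking cells, then fluorescence is read at excitation 540 nm, emission 590 nm, with Rose Bengal sodium as the equivalency standard.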

[14] = qHTS assay to test for compound auto fluorescence at 460 nm (blue) in HepG2 cell free culture (AID 720685)
How it was run: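 Compound (23 nL) or DMSO pinned into cell-free MEM with 10% FBS; blue fluorescence read at 405/460 nm excitation/emission, expressed as auto-fluorescence equivalency to triamterene.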

[15] = qHTS assay to test for compound auto fluorescence at 535 nm (green) in HepG2 cell free culture (AID 720686)
[16] = qHTS assay to test for compound auto fluorescence at 460 nm (blue) in HepG2 cells (AID 720687)
How it was run: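 HepG2 cells in MEM with 10% FBS, attached overnight at 37 C, were exposed to compound or DMSO for 1 hr at 37 C, 5% CO2. Blue fluorescence was read at 405/460 nm, with triamterene as reference fluorophore.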

[17] = qHTS assay for small molecule agonists of the p53 signaling pathway - cell viability (AID 651633; calls by dose curve; also: nearly all actives have a fitted effect of over 30% in size; also: potency is read from the fitted curve at half-maximal effect)
How it was run: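 p53RE-bla cells were treated with compound for 16 hours at 37 C. Cytotoxicity was then measured as CellTiter-Glo luminescence after 30 min at room temperature.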

[18] = molecular target: Glucocorticoid receptor (Homo sapiens) (UniProt P04150); assay: qHTS assay to identify small molecule agonists of the glucocorticoid receptor (GR) signaling pathway (AID 720691; active = well fitted activation curve with a large enough effect in the signal ratio in the repeat runs, not every such curve was filed as active; the % refers to the signal ratio; also: potency is read from the fitted curve at half-maximal effect); conditions: GR-bla HeLa, beta-lactamase reporter ratio, 18 h; activation: at 62.4 µM (top of the series)
How it was run: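 GR-bla HeLa cells (beta-lactamase reporter under glucocorticoid response element) were plated 4 h at 37 C/5% CO2, given compounds in DMSO, and incubated 18 h at 37 C. LiveBLAzer B/G FRET substrate was added for 2 h at room temperature, then fluorescence intensity read.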

[19] = molecular target: Glucocorticoid receptor (Homo sapiens) (UniProt P04150); assay: qHTS assay to identify small molecule antagonists of the glucocorticoid receptor (GR) signaling pathway (AID 720692; active = well fitted inhibition curve with a large enough effect in the signal ratio in the repeat runs, not every such curve was filed as active; the % refers to the signal ratio)
How it was run: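 GR-bla HeLa cells (beta-lactamase reporter under glucocorticoid response element) were pre-plated 4 h at 37 C, treated with compounds plus 5 nM dexamethasone (final) for 18 h, then read by LiveBLAzer B/G FRET fluorescence after 2 h.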
% is scaled to controls: 0 for no effect and ±100 for the full control effect.

Glucocorticoid receptor (Homo sapiens), sequence (P04150 whole entry, looked up): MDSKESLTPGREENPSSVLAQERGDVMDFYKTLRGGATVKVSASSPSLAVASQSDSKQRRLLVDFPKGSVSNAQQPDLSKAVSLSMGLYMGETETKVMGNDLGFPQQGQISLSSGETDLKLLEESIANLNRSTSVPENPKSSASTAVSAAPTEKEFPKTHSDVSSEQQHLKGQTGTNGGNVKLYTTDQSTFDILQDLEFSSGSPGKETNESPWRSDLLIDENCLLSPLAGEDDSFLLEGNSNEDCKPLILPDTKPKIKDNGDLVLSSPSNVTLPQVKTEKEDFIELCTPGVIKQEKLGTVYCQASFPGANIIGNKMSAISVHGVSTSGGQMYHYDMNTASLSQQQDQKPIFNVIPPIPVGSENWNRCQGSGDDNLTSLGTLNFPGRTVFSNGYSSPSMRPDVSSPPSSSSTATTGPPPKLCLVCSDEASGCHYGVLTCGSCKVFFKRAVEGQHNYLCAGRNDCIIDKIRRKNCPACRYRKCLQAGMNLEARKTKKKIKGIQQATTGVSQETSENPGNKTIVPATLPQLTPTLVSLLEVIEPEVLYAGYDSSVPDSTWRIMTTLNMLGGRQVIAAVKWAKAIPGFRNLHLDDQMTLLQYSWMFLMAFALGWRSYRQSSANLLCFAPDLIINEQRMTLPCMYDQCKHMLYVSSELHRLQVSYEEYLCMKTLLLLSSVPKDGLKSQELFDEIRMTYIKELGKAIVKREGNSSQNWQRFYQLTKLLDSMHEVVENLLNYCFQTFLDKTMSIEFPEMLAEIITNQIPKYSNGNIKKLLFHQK

CCN(Cc1cccnc1)C(=O)c1cccc(Cl)c1[C@]1(C)C(=O)N(Cc2ccc(OC)cc2OC)c2ccc(Cl)cc21
active: Potency [2] 9.05 µM | Potency [4] 8.07 µM
inactive: Potency [1] | Potency [3] | Potency [5] | Potency [6] | Potency [7] | Potency [8] | outcome [9] | Potency [10] | outcome [11] | Potency [12] | Potency [13] | Potency [14] | Potency [15] | Potency [16]

Cc1cc(O)c(Cl)c(C)c1Cl
active: Potency [17] 68.6 µM | Potency [3] 54.5 µM | Potency [4] 1.93 µM
inactive: Potency [1] | Potency [5] | Potency [6] | Potency [7] | Potency [8] | outcome [9] | Potency [10] | outcome [11] | Potency [12] | Potency [13] | Potency [14] | Potency [15] | Potency [16] | Potency [18]

CCCCN(CCCC)C(=O)N(CCCC)CCCC
inactive: Potency [1] | Potency [17] | Potency [5] | Potency [6] | Potency [7] | Potency [8] | outcome [9] | Potency [10] | outcome [11] | Potency [12] | Potency [13] | Potency [14] | Potency [15] | Potency [16] | Potency [18]

O=C(NO)C1(NS(=O)(=O)c2ccc(Oc3ccc(F)cc3)cc2)CCOCC1
inactive: Potency [1] | Potency [17] | Potency [3] | Potency [4] | Potency [5] | Potency [6] | Potency [7] | Potency [8] | outcome [9] | Potency [10] | outcome [11] | Potency [12] | Potency [13] | Potency [15] | Potency [18]

CCOC(=O)O[C@]1(C(=O)OCCl)CC[C@H]2[C@@H]3CCC4=CC(=O)C=C[C@]4(C)[C@H]3[C@@H](O)C[C@@]21C
active: Potency [18] 0.0756 µM
inactive: Potency [1] | Potency [17] | Potency [3] | Potency [4] | Potency [5] | Potency [6] | Potency [7] | Potency [8] | outcome [9] | Potency [10] | outcome [11] | Potency [12] | Potency [13] | Potency [14] | Potency [15] | Potency [16]

Nc1ccc2c3c(cccc13)-c1ccccc1-2
active: Potency [4] 4.91 µM | Potency [6] 39.8 µM
inactive: Potency [1] | Potency [5] | Potency [8] | Potency [12] | Potency [13]

CNc1ccc(O)cc1
inactive: Potency [2] | Potency [5] | Potency [6] | Potency [7] | Potency [8] | outcome [9] | Potency [10] | outcome [11] | Potency [12] | Potency [13] | Potency [14] | Potency [15] | Potency [16]

O=[N+]([O-])c1cc(Cl)c(Cl)c(Cl)c1Cl
inactive: Potency [17] | Potency [2] | Potency [3] | Potency [5] | Potency [6] | Potency [7] | Potency [8] | outcome [9] | Potency [10] | outcome [11] | Potency [12] | Potency [13] | Potency [14] | Potency [15] | Potency [16]

Cc1cccc(CN2CCN(C(c3ccccc3)c3ccc(Cl)cc3)CC2)c1 (stereo not drawn)
inactive: Potency [1] | Potency [2] | Potency [3] | Potency [4] | fluorescence, relative to Rose Bengal [5] -0.676% [at 18.6 µM] | fluorescence, % of fluorescein control [6] 0.0228% [at 18.6 µM] | fluorescence, % of triamterene [7] 0.0825% [at 18.6 µM] | fluorescence, % of fluorescent control [8] 0.431% [at 18.6 µM] | fluorescence, % of fluorescein [9] 0.0512% [at 18.6 µM] | fluorescence, % of fluorescent control [10] -0.0116% [at 18.6 µM] | fluorescence, % of fluorescent control [12] 0.0211% [at 18.6 µM] | fluorescence, % of Rose Bengal [13] 0.0634% [at 18.6 µM] | fluorescence, % of fluorescent control [14] -0.0261% [at 18.6 µM] | fluorescence, % of fluorescein control [15] -0.0169% [at 18.6 µM] | Potency [18] | Potency [19]

CCN(CC)CCNC(=O)c1c(C)[nH]c(/C=C2\C(=O)Nc3ccc(F)cc32)c1C
inactive: Potency [3] | Potency [5] | Potency [6] | Potency [7] | Potency [8] | outcome [9] | Potency [10] | outcome [11] | Potency [12] | Potency [13] | Potency [14]
active: Potency [17] 11.9 µM

O=c1[nH]sc2ccccc12
active: Potency [4] 27.3 µM
inactive: Potency [1] | Potency [2] | Potency [3] | Potency [5] | Potency [6] | Potency [7] | Potency [8] | outcome [9] | Potency [10] | Potency [12] | Potency [13] | Potency [14] | Potency [15] | Potency [16]

CC/C(=C(\c1ccc(O)cc1)c1ccc(OCCN(C)C)cc1)c1ccccc1
active: Potency [3] 68.7 µM | Potency [4] 24.4 µM
inactive: Potency [1] | Potency [5] | Potency [6] | Potency [7] | Potency [8] | outcome [9] | Potency [10] | outcome [11] | Potency [12] | Potency [13] | Potency [14] | Potency [15] | Potency [16]

CCCCCCCCCCCCCCCC[N+](C)(C)CCN(Cc1ccc(OC)cc1)c1ncccn1
inactive: Potency [1] | Potency [2] | Potency [3] | fluorescence, relative to Rose Bengal [5] 0.0174% [at 18.6 µM] | fluorescence, % of fluorescein control [6] -0.0711% [at 18.6 µM] | fluorescence, % of triamterene [7] 0.0413% [at 18.6 µM] | fluorescence, % of fluorescent control [8] -0.0306% [at 18.6 µM] | fluorescence, % of fluorescein [9] -0.0029% [at 18.6 µM] | fluorescence, % of fluorescent control [10] -0.0676% [at 18.6 µM] | activity change [11] -0.0015% [at 18.6 µM] | fluorescence, % of fluorescent control [12] -0.016% [at 18.6 µM] | fluorescence, % of Rose Bengal [13] 0.665% [at 18.6 µM] | fluorescence, % of fluorescent control [14] -0.0338% [at 18.6 µM] | fluorescence, % of fluorescein control [15] -0.0114% [at 18.6 µM] | fluorescence, % of fluorescent control [16] 0.0553% [at 18.6 µM] | Potency [18] | Potency [19]
active: Potency [4] 11.4 µM

S=c1[nH]c2ccccc2s1
inactive: Potency [17] | Potency [2] | Potency [3] | Potency [5] | Potency [6] | Potency [7] | Potency [8] | outcome [9] | Potency [10] | Potency [12] | Potency [13] | Potency [14] | Potency [15] | Potency [16] | Potency [18] | Potency [19]
active: Potency [4] 26.6 µM and 27.3 µM
